Experimental data: PubChem BioAssay (NCI)
Where “and” joins values, the source holds several entries; their conditions need not be identical. Equal values may be shown once. Compounds without any hit were thinned out: in the full panel of roughly 83,000, 20% have a hit.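 For each line, cells grew in 96-well plates with the test compound present at a single concentration for 48 hours.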 A structure can be active in one record and inactive in another. Calls of active or inactive are those of the source. The calls were made as follows: active = growth percent below 10; inactive = the rest.

Tests used:
Assay in all cases: NCI-60 one-dose screen, 48 h (100 = growth as untreated, 0 = no growth, -100 = all killed)
Conditions in all cases: 10 µM unless noted
NCI-H23 lung = test system: NCI-H23 lung
NCI-H226 lung = test system: NCI-H226 lung
NCI-H322M lung = test system: NCI-H322M lung
HOP-62 NSCLC = test system: HOP-62 NSCLC
NCI-H460 lung = test system: NCI-H460 lung
HOP-92 NSCLC = test system: HOP-92 NSCLC
NCI-H522 lung = test system: NCI-H522 lung
A549/ATCC NSCLC = test system: A549/ATCC NSCLC
786-0 renal = test system: 786-0 renal
COLO 205 colon = test system: COLO 205 colon
DU-145 prostate = test system: DU-145 prostate
K-562 leukemia = test system: K-562 leukemia
MALME-3M melanoma = test system: MALME-3M melanoma
MDA-MB-231 breast = test system: MDA-MB-231 breast
RXF 393 renal = test system: RXF 393 renal
SF-268 CNS = test system: SF-268 CNS
SF-295 CNS = test system: SF-295 CNS
SF-539 CNS = test system: SF-539 CNS
UACC-257 melanoma = test system: UACC-257 melanoma
M14 melanoma = test system: M14 melanoma

Row | Compound | growth (NCI-H23 lung) | growth (NCI-H226 lung) | growth (NCI-H322M lung) | growth (HOP-62 NSCLC) | growth (NCI-H460 lung) | growth (HOP-92 NSCLC) | growth (NCI-H522 lung) | growth (A549/ATCC NSCLC) | growth (786-0 renal) | growth (COLO 205 colon) | growth (DU-145 prostate) | growth (K-562 leukemia) | growth (MALME-3M melanoma) | growth (MDA-MB-231 breast) | growth (RXF 393 renal) | growth (SF-268 CNS) | growth (SF-295 CNS) | growth (SF-539 CNS) | growth (UACC-257 melanoma) | growth (M14 melanoma)
1 | CCN(CC)CCNc1ccc(C)c2sc3ccccc3c(=O)c12 (tested in a mixture with another compound) | 46.1% (inactive) and 52.4% (inactive) | 64.9% (inactive) and 64.7% (inactive) | 30% (inactive) and 56% (inactive) | 51.4% (inactive) and 51.3% (inactive) | 8.45% (active) and 5.28% (active) | 68.6% (inactive) and 38.1% (inactive) | 22.6% (inactive) and 39.6% (inactive) | 21.9% (inactive) and 19.8% (inactive) | 33.7% (inactive) and 37.3% (inactive) | 27% (inactive) and 14.7% (inactive) | 36% (inactive) and 39.4% (inactive) | 0.322% (active) and 13.3% (inactive) | 30.9% (inactive) and 48.2% (inactive) | 18.3% (inactive) and 24.8% (inactive) | -9.22% (active) and 16.4% (inactive) | 36.2% (inactive) and 24.3% (inactive) | 35.4% (inactive) and 40.9% (inactive) | 38.6% (inactive) and 32% (inactive) | -52.9% (active) and -51.9% (active) | -50.9% (active) and -40.5% (active)
2 | CN(C)c1ccc(/C=C(\C#N)c2ccccc2)cc1 | 29.3% (inactive) and 36.4% (inactive) and 44.1% (inactive) | 92.4% (inactive) and 60.5% (inactive) and 73% (inactive) | 64% (inactive) and 57.1% (inactive) and 47.6% (inactive) | 48.3% (inactive) and 31.4% (inactive) and 36.6% (inactive) | 11.2% (inactive) and 20.8% (inactive) and 12.2% (inactive) | 53.9% (inactive) and 39.5% (inactive) and 14% (inactive) | -50% (active) and 2.73% (active) and 5.2% (active) | 24.3% (inactive) and 31.2% (inactive) and 24.9% (inactive) | 44.7% (inactive) and 42.3% (inactive) and 45.6% (inactive) | -2% (active) and -7.08% (active) | 15.7% (inactive) and 38.1% (inactive) | 11.3% (inactive) and 14% (inactive) and 23.9% (inactive) | 53.7% (inactive) and 51.2% (inactive) and 57.3% (inactive) | 55.7% (inactive) and 50.3% (inactive) and 48.9% (inactive) | -6.38% (active) and -3.64% (active) | 43.5% (inactive) and 61.1% (inactive) and 56% (inactive) | -18.9% (active) and 23.5% (inactive) and 17% (inactive) | -2.9% (active) and -3.11% (active) and -13.1% (active) | 20.1% (inactive) and 66.6% (inactive) and 56.6% (inactive) | 19.1% (inactive) and 30.2% (inactive) and 24% (inactive)
3 | CCN(CC)C(=S)SSC(=S)N(CC)CC | 91% (inactive) and 111% (inactive) | 86.5% (inactive) and 104% (inactive) | 84.8% (inactive) and 102% (inactive) | 82.1% (inactive) and 88.7% (inactive) | 62.4% (inactive) and 111% (inactive) | 90.4% (inactive) and 110% (inactive) | 58.1% (inactive) and 88.8% (inactive) | 85.5% (inactive) | 91.2% (inactive) and 91.7% (inactive) | 82.9% (inactive) and 106% (inactive) | 83.4% (inactive) and 109% (inactive) | 54.6% (inactive) and 80.5% (inactive) | 61.2% (inactive) and 113% (inactive) | 81.6% (inactive) and 102% (inactive) | 105% (inactive) and 131% (inactive) | 88.1% (inactive) and 95.7% (inactive) | 78.5% (inactive) and 103% (inactive) | 91.5% (inactive) and 92.8% (inactive) | 69.7% (inactive) and 69.5% (inactive) | 66.8% (inactive) and 92.4% (inactive)
4 | CC(C)C(=O)Nc1ccc([N+](=O)[O-])c(C(F)(F)F)c1 | 89.5% (inactive) and 93.9% (inactive) | 72.5% (inactive) and 82.8% (inactive) | 104% (inactive) and 113% (inactive) | 94.9% (inactive) and 84.2% (inactive) | 83.8% (inactive) and 109% (inactive) | 53.9% (inactive) and 91.1% (inactive) | 79.2% (inactive) and 79.1% (inactive) | 81.4% (inactive) and 103% (inactive) | 96.4% (inactive) and 87.2% (inactive) | 93.5% (inactive) and 117% (inactive) | 74% (inactive) and 113% (inactive) | 57.1% (inactive) and 62.1% (inactive) | 83.3% (inactive) and 88% (inactive) | 84.7% (inactive) and 102% (inactive) | 104% (inactive) | 88.6% (inactive) and 102% (inactive) | 76.7% (inactive) and 92% (inactive) | 96.9% (inactive) and 92.7% (inactive) | 108% (inactive) and 112% (inactive) | 98.9% (inactive) and 92.9% (inactive)
